The supplement of paper PMC11732987, “Enantioselective OTUD7B fragment discovery through chemoproteomics screening and high-throughput optimisation” (Communications Chemistry, 2025)

What was measured:
Assay in all cases: log2 ratio of Biotin-Ahx-Ub-VS probe labelling (fragment/DMSO); higher = less target engagement (more negative = stronger competition), active = hit call of the paper (q ≤ 0.05, log2 ratio ≤ -1)
Settings in all cases: compound concentration: 200 uM; treatment time: 3 h
OTUD6B = target: T1, OTUD6B (UniProt Q8N6M0)
T1 sequence (whole entry): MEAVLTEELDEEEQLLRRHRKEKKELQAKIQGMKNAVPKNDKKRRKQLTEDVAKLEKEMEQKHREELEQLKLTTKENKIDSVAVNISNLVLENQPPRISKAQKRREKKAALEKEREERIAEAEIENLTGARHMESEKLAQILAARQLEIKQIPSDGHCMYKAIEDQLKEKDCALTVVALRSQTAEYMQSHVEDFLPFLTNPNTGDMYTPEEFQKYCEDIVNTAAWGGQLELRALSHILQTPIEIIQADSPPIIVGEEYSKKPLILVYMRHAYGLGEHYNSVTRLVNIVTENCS
Method in brief: (§1)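 Fragment (200 µM) or vehicle was incubated for 3 h with triplicate HEK293T lysate samples of 495 µg, which were then treated with Biotin-Ahx-Ub-VS at 0.5 µM final for 1 h. Labelled DUBs were enriched on NeutrAvidin, digested with LysC and trypsin, and analysed by diaPASEF LC-MS/MS. Values are average log2 fragment/vehicle ratios from an unpaired t-test on global-median-normalised Spectronaut label-free quantities, using proteins with ≥2 unique peptides.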

OTUD7B = target: T2, OTUD7B (UniProt Q6GQQ9)
T2 sequence (whole entry): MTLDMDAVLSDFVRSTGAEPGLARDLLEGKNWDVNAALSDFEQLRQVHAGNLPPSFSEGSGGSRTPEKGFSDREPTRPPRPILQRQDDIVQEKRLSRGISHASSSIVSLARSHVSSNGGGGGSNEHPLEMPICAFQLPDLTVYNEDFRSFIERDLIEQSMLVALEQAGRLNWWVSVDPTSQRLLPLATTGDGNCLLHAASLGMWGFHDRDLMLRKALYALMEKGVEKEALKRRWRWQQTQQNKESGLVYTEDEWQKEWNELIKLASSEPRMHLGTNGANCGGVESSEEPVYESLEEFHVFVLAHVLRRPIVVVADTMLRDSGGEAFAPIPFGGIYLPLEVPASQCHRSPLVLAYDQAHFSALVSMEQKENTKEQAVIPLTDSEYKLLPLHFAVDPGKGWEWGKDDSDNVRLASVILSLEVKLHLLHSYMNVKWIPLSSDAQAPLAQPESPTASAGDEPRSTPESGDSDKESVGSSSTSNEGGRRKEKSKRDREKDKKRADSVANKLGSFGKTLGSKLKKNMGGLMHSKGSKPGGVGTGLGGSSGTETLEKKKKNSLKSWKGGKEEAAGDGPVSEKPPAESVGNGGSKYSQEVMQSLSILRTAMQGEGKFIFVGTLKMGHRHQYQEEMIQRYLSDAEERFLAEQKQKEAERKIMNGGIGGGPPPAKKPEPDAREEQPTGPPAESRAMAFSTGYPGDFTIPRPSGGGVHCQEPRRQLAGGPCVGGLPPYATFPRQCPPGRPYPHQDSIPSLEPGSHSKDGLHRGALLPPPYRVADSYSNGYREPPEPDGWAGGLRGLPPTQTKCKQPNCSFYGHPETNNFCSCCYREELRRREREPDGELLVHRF
Method in brief: as §1

PRPF8 = PRPF8 (UniProt Q6P2Q9)
Method in brief: as §1

PSMD7 = target: T3, PSMD7 (UniProt P51665)
T3 sequence (whole entry): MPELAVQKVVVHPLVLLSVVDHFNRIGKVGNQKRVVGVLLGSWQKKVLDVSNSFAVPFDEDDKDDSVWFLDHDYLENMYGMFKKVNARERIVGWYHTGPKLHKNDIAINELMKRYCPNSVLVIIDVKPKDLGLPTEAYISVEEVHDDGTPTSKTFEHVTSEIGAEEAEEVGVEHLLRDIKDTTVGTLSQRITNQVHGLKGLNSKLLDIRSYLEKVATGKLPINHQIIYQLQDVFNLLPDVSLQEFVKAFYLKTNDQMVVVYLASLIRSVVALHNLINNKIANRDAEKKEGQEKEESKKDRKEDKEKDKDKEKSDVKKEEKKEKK
Method in brief: as §1

UCHL1 = UCHL1 (UniProt P09936)
Method in brief: as §1

UCHL3 = target: T4, UCHL3 (UniProt P15374)
T4 sequence (whole entry): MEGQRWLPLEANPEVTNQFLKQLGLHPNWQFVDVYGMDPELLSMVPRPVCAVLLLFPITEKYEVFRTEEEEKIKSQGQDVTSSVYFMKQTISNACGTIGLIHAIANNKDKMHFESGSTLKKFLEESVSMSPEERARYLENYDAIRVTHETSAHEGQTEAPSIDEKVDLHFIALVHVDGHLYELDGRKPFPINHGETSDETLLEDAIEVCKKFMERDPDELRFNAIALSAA
Method in brief: as §1

UCHL5 = target: T5, UCHL5 (UniProt Q9Y5K5)
T5 sequence (whole entry): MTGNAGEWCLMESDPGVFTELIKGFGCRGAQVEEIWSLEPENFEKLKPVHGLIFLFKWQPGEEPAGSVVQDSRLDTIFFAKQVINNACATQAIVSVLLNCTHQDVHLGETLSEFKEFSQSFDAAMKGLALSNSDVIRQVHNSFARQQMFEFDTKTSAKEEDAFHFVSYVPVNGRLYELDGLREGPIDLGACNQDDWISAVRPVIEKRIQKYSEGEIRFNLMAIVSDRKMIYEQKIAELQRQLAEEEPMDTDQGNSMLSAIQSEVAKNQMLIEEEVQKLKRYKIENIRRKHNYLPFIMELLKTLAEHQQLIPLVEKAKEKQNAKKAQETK
Method in brief: as §1

USP10 = USP10 (UniProt Q14694)
Method in brief: as §1

USP15 = target: T6, USP15 (UniProt Q9Y4E8)
T6 sequence (whole entry): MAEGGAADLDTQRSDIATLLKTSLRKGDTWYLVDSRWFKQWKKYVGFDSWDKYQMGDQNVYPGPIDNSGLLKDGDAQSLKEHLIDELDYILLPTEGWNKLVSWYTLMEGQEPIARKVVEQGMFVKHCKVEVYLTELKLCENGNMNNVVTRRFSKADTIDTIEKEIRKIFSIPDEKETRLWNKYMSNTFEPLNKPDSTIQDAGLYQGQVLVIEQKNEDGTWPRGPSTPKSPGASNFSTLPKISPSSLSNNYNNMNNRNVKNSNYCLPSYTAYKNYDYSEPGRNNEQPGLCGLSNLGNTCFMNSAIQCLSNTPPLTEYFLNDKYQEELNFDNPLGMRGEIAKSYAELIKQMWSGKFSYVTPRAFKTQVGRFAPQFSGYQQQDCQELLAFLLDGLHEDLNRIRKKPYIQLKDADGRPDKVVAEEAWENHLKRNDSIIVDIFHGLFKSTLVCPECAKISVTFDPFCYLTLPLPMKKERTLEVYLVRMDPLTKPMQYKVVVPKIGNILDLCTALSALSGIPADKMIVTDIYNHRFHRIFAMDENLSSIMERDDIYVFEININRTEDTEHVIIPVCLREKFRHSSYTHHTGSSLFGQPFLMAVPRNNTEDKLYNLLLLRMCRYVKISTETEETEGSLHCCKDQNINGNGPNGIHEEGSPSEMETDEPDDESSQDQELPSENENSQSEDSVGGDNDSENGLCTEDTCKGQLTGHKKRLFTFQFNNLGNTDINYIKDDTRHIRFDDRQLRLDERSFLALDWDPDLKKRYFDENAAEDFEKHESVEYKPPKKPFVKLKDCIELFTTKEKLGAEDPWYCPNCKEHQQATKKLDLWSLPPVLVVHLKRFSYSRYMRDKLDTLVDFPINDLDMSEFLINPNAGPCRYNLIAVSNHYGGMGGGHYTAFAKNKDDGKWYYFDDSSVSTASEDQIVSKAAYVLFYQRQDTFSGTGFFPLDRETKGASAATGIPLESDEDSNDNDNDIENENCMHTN
Method in brief: as §1

USP16 = USP16 (UniProt Q9Y5T5)
Method in brief: as §1

Measured: log2 ratio of Biotin-Ahx-Ub-VS probe labelling

Sequence of UCHL1 (P09936 whole entry, looked up): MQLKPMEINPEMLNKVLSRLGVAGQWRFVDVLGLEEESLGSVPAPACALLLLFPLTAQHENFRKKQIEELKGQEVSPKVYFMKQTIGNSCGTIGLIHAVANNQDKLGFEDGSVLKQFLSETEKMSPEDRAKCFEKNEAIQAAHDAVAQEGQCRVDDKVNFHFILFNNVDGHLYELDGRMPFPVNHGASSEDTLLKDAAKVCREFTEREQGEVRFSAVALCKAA
Sequence of USP10 (Q14694 whole entry): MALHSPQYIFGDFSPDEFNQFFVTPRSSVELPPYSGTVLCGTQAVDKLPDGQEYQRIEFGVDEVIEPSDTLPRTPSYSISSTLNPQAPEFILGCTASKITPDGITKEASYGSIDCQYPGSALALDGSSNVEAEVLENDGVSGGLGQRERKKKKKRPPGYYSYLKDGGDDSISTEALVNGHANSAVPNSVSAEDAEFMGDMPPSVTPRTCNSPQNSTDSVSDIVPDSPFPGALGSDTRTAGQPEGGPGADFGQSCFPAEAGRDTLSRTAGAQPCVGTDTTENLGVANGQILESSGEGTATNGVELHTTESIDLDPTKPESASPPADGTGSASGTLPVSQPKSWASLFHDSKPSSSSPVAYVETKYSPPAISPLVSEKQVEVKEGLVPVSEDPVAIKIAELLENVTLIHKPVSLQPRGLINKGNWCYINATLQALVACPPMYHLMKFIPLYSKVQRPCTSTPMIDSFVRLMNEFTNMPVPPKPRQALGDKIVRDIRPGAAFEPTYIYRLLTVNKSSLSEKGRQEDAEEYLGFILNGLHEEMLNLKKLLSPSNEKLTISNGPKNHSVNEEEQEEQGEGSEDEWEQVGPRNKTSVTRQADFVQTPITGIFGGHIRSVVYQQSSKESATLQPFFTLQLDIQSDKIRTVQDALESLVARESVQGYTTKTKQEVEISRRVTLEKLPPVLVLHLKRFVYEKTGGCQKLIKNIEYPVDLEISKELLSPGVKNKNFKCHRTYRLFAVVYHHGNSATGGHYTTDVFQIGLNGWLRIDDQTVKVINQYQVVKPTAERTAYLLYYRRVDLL
Sequence of USP16 (Q9Y5T5 whole entry, looked up): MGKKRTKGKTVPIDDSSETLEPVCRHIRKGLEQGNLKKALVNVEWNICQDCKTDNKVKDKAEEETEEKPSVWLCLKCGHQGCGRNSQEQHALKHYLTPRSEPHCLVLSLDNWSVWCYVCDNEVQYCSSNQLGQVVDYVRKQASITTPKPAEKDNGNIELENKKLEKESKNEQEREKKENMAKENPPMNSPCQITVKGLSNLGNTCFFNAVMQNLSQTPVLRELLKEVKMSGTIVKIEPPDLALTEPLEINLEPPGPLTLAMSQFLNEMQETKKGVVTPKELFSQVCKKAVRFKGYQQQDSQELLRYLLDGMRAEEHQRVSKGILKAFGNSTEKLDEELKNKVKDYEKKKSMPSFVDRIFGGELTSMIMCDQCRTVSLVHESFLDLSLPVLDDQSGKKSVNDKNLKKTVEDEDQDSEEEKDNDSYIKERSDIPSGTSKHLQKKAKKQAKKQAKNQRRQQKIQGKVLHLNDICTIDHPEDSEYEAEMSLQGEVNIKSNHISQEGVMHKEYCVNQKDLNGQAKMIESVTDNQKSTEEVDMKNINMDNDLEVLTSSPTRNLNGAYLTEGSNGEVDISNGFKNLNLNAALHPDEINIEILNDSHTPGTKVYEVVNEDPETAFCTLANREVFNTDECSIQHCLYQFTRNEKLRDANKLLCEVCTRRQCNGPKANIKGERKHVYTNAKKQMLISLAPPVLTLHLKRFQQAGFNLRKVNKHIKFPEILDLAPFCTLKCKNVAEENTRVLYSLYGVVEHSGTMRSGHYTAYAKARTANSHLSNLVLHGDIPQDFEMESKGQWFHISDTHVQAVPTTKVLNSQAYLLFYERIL

CCN(C(=O)CCl)C1CCS(=O)(=O)C1 (stereo not given)
active: UCHL1 -1.26
inactive: OTUD6B -0.144 | OTUD7B -0.284 | PRPF8 -0.167 | PSMD7 -0.00588 | UCHL3 0.365 | UCHL5 -0.0522 | USP10 -0.169 | USP15 -0.218 | USP16 -0.707
